According to PubChem BioAssay AID1159580 (chemical genetic matrix, 2015):
The whole screen tested about 5,500 compounds, of which about 2,000 (36%) were called active. Roughly 18% stayed inconclusive and do not appear here. No stated cut-off is given here; in the data, active means normalized growth mostly below about 0.91 (no sharp cut-off); inconclusive means no clear call, values can overlap the other calls; inactive means mostly above about 0.92. Some of the results follow.

Experiment: chemical genetic growth profiling, strain panel (AID 1159580);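 further: tested at 20 µM; growth read once vehicle control cultures reached saturation at 30 °C; 1 = growth at the plate median or of vehicle wells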
Conditions: S. cerevisiae deletion strains, growth OD

Measured: normalized growth

CNc1ncnc2c1ncn2[C@H]1C[C@H](OP(=O)(O)O)[C@@H](COP(=O)(O)O)O1
inactive: locus YAL040C, strain CLN3, stronger effect = lower value 0.995 | locus YCL061C, strain MRC1 (second series), stronger effect = lower value 1.01 | locus YDR363W, strain ESC2, stronger effect = lower value 1 | locus YER002W, strain NOP16, stronger effect = lower value 0.983 | locus YGR229C, strain SMI1, stronger effect = lower value 1.02 | locus YJR075W, strain HOC1, stronger effect = lower value 1.01 | locus YNL175C, strain NOP13, stronger effect = lower value 0.996 | locus YNL197C, strain WHI3, stronger effect = lower value 1 | locus YNL224C, strain SQS1, stronger effect = lower value 1 | locus YNL322C, strain KRE1, stronger effect = lower value 1.01 | locus YOR083W, strain WHI5 (second series), stronger effect = lower value 1.01 | locus YPL055C, strain LGE1, stronger effect = lower value 1.01 | locus YPL241C, strain CIN2, stronger effect = lower value 1
